Reference: PubChem BioAssay AID463173 (ICCB-Longwood Screening Facility, Harvard Medical School, 2010)
The whole screen tested about 52,000 compounds, of which about 1,700 (3.3%) were called active. The list comes from a sample in which actives are over-represented; it also holds similar structures and randomly drawn compounds. Unmarked numbers belong to inactive results. Cut-off read from the data, not from the text of the source: active = survival mostly below about 52% (no sharp cut-off); inactive = mostly above about 56%.

system: Wild type; test: growth inhibition of S. aureus wild type versus tarO mutant, primary screen, teichoic acid synthesis inhibitors, RN4220, OD600 (AID 463173); conditions: S. aureus RN4220 wild type/DeltatarO growth, OD600, 18 h, stronger effect = lower value, screened at 18.75 µg/mL (by protocol)

| SMILES | survival |
| --- | --- |
| CC(C)(C)OC(=O)N1CCC(c2c(C(=O)NC3CCN(Cc4ccccc4)CC3)cnn2-c2cccc(F)c2)CC1 | 76% |
| CCc1ccc(-c2nn(CC(=O)NC3CCCCC3)c3c2cnc2ccc(F)cc23)cc1 | 68% |
| O=C(COCc1cc(-c2cccs2)on1)N1CCN(c2ccc(F)cc2)CC1 | 73% |
| CCCCOc1nnc(-c2ccc(OCC)cc2)c2ccccc12 | -1% (active) |
| O=C(CCCCn1c(=O)c2ccccc2n(Cc2ccccc2Cl)c1=O)NCCc1ccccc1 | 132% |
| Fc1ccc(Nc2c3c(nc4ccccc24)CCC3)cc1 | 70% |
| COc1cc(Cl)c(NC(=O)CN(C)S(=O)(=O)c2ccc3c(c2)CCCC(=O)N3)c(OC)c1 | 59% |
| Cc1ccc(Cn2c(SCC(=O)NCc3ccccc3)nc3ccsc3c2=O)cc1 | 76% |
| COc1ccc(NC(=O)c2cn(-c3ccccc3)nc2-c2ccc(C)cc2)cc1 | 93% |
| CCCCN(C)CCCNC(=O)c1cc(-c2ccc(Br)s2)nc2ccccc12 | 26% (active) |
| COc1ccc(Cn2ccc3nc(C)c(C(=O)Nc4ccc(OC)cc4)cc3c2=O)cc1 | 85% |
| CCc1ccccc1N(C)C(=O)c1cc2c(Cl)nc3ccc(C)cc3c2s1 | 0% (active) |
| Clc1ncnc2sc3c(c12)CCCC3 | 108% |
| O=C(OCc1cc(=O)n2nc(C3CC3)sc2n1)c1cccc(NC(=O)c2ccccc2Cl)c1 | 57% |
| COc1ccc(-c2cc(NCc3ccc(F)cc3)n3cnnc3n2)cc1 | 72% |
| O=C(c1noc2c1CCCCC2)N1CCN(c2cccc(Cl)c2)CC1 | 73% |
| COc1ccc(NC(=O)C2=C(C)C(=O)OC23CCN(C(C)C)CC3)cc1Cl | 77% |
| CCc1nnc(SC(CC)C(=O)NCCOC)c2cc3occc3n12 (configuration not stated) | 105% |
| NC(=O)CSc1ncc2c(n1)-c1ccccc1N(Cc1ccccc1)S2(=O)=O | 69% |
| CN(C)CCNC(=O)c1ccc(-n2c(-c3ccccc3)cc3c2CCCCC3)cc1 | 17% |
| Cc1ccc(Nc2c(-c3cccc(Cl)c3)nc3cccc(C)n23)cc1 | 22% |
| CCN(CCCNC(=O)CN1N=C(c2ccccc2)CCC1=O)c1ccccc1 | -6% (active) |
| COc1ccc(OCC(=O)NCCO)cc1 | 116% |
| Cc1ccccc1CNC(=O)Cn1ncn2nc(-c3cccs3)cc2c1=O | 120% |
| COc1ccc(OCCn2cc(C(=O)C3CCCCC3)c3ccccc32)cc1 | 31% |

| SMILES | survival |
| --- | --- |
| Cc1ccc(O)c(-c2n[nH]c3c2C(c2ccccc2F)N(Cc2ccco2)C3=O)c1 (configuration not stated) | 11% (active) |
| c1ccc(N2CCN(Cc3nnc(-c4ccc5c(c4)OCO5)o3)CC2)cc1 | 81% |
| COc1ccc(CNC(=O)c2ccc(-c3nc(CSc4ccc(C)cc4)c(C)o3)cc2)c(OC)c1 | 1% (active) |
| CCn1c(CNc2cccc(Cl)c2)nnc1SCc1ccccc1 | 105% |
| Cc1ccccc1Nc1c(-c2ccsc2)nc2c(C)cccn12 | 0% (active) |
| CCOc1ccc(CNC(=O)CCC(=O)N2Cc3ccccc3Oc3ncccc32)cc1 | 0% (active) |
| CCCN1CCN(c2nnc(-n3cccc3C(=O)Nc3cc(Cl)ccc3C)s2)CC1 | 82% |
| Cc1cccc(N2CCN(Cc3nnc(-c4ccccc4C)o3)CC2C)c1 (configuration not stated) | 21% |
| COC(=O)c1cc2oc(C)cc2n1Cc1ccccc1Cl | -2% (active) |
| COc1ccc(NC(=O)c2nnn(CC(=O)Nc3cc(C)cc(C)c3)c2N)c(OC)c1 | 139% |
| CC(C)N(Cc1nc(-c2ccc(Cl)cc2)no1)C(=O)c1ccc(C(C)(C)C)cc1 | 0% (active) |
| COc1ccc(CCNC(=O)CCc2c(C)c3cc4c(C)coc4cc3oc2=O)cc1 | 90% |
| COc1ccc(NC(=O)NC2COc3ccccc3C2)c(OC)c1 (configuration not stated) | 88% |
| Cc1cc(C)cc(NC(=O)N2CCC(CN3CCc4ccccc4C3)CC2)c1 | 81% |
| O=C1N/C(=N\S(=O)(=O)Cc2ccccc2)S/C1=C\c1ccco1 | 106% |
| CCn1ccc2cc(S(=O)(=O)N3CCC(C(=O)NCc4ccc(OC)cc4)CC3)ccc21 | -3% (active) |
| Cc1cccn2c(=O)c(C(=O)N3CCN(c4ccccc4)CC3)cnc12 | 22% |
| Cc1ccc(Cl)cc1N1CCN(C(=O)c2ccc3nc(N4CCC(C)CC4)sc3c2)CC1 | 16% |
| CCc1ccc(NC(=O)c2ccc3oc(=O)n(Cc4ccccc4)c3c2)cc1 | 1% (active) |
| Cc1nn(-c2ccccc2)c(-n2cccc2)c1C(=O)NCc1ccccc1Cl | 1% (active) |
| CCOC(=O)c1cnc2c(Cl)cc(Cl)cc2c1Nc1cc(C(=O)O)ccc1C | 61% |
| COc1ccc(CNCCC(c2ccccc2)c2ccc3c(c2)OCO3)cc1 (configuration not stated) | 3% (active) |
| CC(C)(C)c1ccc(C2Sc3ccccc3NC3=C2C(=O)c2ccccc23)cc1 (configuration not stated) | 82% |
| CCCn1cnc2cc(NCc3ccccc3OCC)ccc21 | 61% |
| COc1ccc(OC)c(CNC(=O)c2ccc3c(c2)c(C)c(C)n3Cc2ccc(Cl)cc2)c1 | 82% |

| SMILES | survival |
| --- | --- |
| Cc1cccc(NC(=O)CN2C(=O)COc3ccc(S(=O)(=O)Nc4ccccc4)cc32)c1C | 123% |
| Cc1ccc(C2=NN(CC(=O)NCCC(C)C)C(=O)CC2)cc1 | 10% (active) |
| CCc1ccc(-n2nc(C)c3c(C(=O)Nc4cc(OC)cc(OC)c4)cc(C)nc32)cc1 | 66% |
| CCn1c2ccccc2c2cc(NC(=O)COc3ccc(C)cc3C)ccc21 | 8% (active) |
| CSc1nnc(-c2cc3ccccc3cc2O)n1C | 111% |
| CCOC(=O)c1cnc2c(C)cc(C)cc2c1Nc1ccc(N2CCOCC2)cc1 | 15% |
| COc1ccc(C2C(=O)N(C3CCCCCC3)CC(=O)N2Cc2ccc(C)cc2)cc1 (configuration not stated) | 75% |
| COc1ccc(-n2nc3cc(C)c(NC(=O)COc4cccc(C)c4)cc3n2)cc1 | 78% |
| O=C1c2ccccc2C(=O)N1COc1cccc2cccnc12 | 101% |
| Cc1ccc(NC(=O)CSc2nc3ccccc3n2CC(=O)N2CCC(C)CC2)cc1C | -1% (active) |
| Cc1cc(C)c(Cn2c3ccccc3c3cnn(CC(=O)N4CCCCCC4)c(=O)c32)c(C)c1 | 1% (active) |
| COc1cc(CNCCSc2nnnn2C)cc(Cl)c1OCc1ccccc1 | 59% |
| Cc1ccc(-n2ncc3c(Nc4ccc(Oc5ccccc5)cc4)ncnc32)cc1 | 74% |
| Cc1ccc(SCc2nc(-c3ccc(C(=O)NCc4ccc(Cl)cc4)cc3)oc2C)cc1 | 64% |
| O=c1cc(-c2ccc(F)cc2)nc(SCc2nc(-c3ccccc3Cl)no2)[nH]1 | 121% |
| COc1ccc(Cn2c(CNS(=O)(=O)c3ccc4c(c3)CCCC4)nc3cccnc32)cc1 | 133% |
| CCC(=O)C1=C(c2ccc(F)cc2)N(C(=O)CC)n2c(nnc2C2CCCCC2)S1 | 78% |
| CC1CCN(S(=O)(=O)c2ccc3nc(N4CCN(c5ccc(F)cc5)CC4)ccc3c2)CC1 | 92% |
| CCOC(=O)c1sc2ncn(CC(=O)Nc3ccc(N(C)C)cc3)c(=O)c2c1C | 89% |
| COc1ccc(-n2ncc3c2ncn2nc(-c4ccc(Cl)cc4Cl)nc32)cc1 | 92% |
| COc1ccc(N2CCN(C(=O)CCS(=O)(=O)c3cc4c(cc3Cl)NC(=O)CO4)CC2)cc1 | 85% |
| Cn1nc(C(=O)NCCc2ccc(Cl)cc2)c2c1-c1ccccc1SC2 | 82% |
| Cc1ccc(N2C(=O)CSC23C(=O)N(CC(=O)Nc2ccc(C(C)C)cc2)c2ccccc23)cc1C (configuration not stated) | 80% |
| Cc1cc(NC(=O)c2cccnc2)cc(-c2nc3cc(Cl)ccc3o2)c1O | 157% |
| COc1ccc(Nc2ncc3c(n2)CCN(Cc2ccc(Br)s2)C3)c(OC)c1 | 127% |

| SMILES | survival |
| --- | --- |
| Cc1cccc(CN2CCN(CC(=O)Nc3c(C)cccc3C)S2(=O)=O)c1 | 134% |
| CC1=C(C(=O)OC2CCCC2)C(c2c(F)cccc2Cl)CC(=O)N1 (configuration not stated) | 87% |
| Cc1cc(C(=O)NCc2ccccc2)c2c(C)nn(-c3cccc(F)c3)c2n1 | 14% (active) |
| CCOc1ccc(NS(=O)(=O)c2ccc3[nH]cc(C(=O)NCc4ccccc4)c(=O)c3c2)cc1 | 74% |
| Fc1ccc(-n2ncc3c(NC4CCCCCC4)ncnc32)cc1 | 76% |
| CCOc1ccc(NC(=O)CCCn2c(C)c3cnn(-c4ccccc4)c(=O)c3c2C)cc1 | 89% |
| CCn1c(COc2ccccc2)nnc1SCC(=O)CC(=O)Nc1ccccc1OC | 100% |
| CCOc1cccc2sc(=NC(=O)c3ccc(S(=O)(=O)N4CCOCC4)cc3)n(C)c12 | 83% |
| CCCCN1C(=O)C(O)(CC(=O)c2ccc(CC)cc2)c2cc(Br)ccc21 (configuration not stated) | 2% (active) |
| CCCc1nn2c(=O)cc(COC(=O)c3ccc(NC(=O)COc4ccccc4)cc3)nc2s1 | 83% |
| Cc1ccc(-c2nc(NC(=O)CSc3cc(C)c4ccccc4n3)ns2)cc1 | 71% |
| COc1cc(C(c2nnnn2Cc2ccco2)N2CCN(C3CCCC3)CC2)cc(OC)c1OC (configuration not stated) | 107% |
| Cc1cc(C)c(NC(=O)CSc2nc3ccccc3nc2N2CCCCC2)c(C)c1 | 38% |
| Cc1ccc(Cl)cc1N1CCN(C(=O)c2cc(S(=O)(=O)N3CCCC3)c[nH]2)CC1 | 77% |
| COc1ccc(N2CCN(c3ccc(-c4nc(-c5ccccc5C)no4)cc3[N+](=O)[O-])CC2)cc1 | 88% |
| COc1ccc(C)cc1NS(=O)(=O)c1c(C(=O)N2CCC(C)CC2)c(C)n(C)c1C | 85% |
| Cc1ccc(NC(=O)c2oc3ccc(S(=O)(=O)N4CCC5(CC4)OCCO5)cc3c2C)c(C)c1 | 143% |
| Cc1c(-c2nc(-c3ccc4c(c3)OCO4)no2)nnn1-c1ccc(C(C)C)cc1 | 73% |
| CCc1nn2c(=O)cc(COC(=O)c3cccc(NC(=O)c4ccccc4C)c3)nc2s1 | 91% |
| CCOCN(C(=O)Cn1c(C)nc2ccccc21)c1c(C)cccc1CC | 124% |
| CCCN(C(=O)C(C)C)c1nnc(-c2cc(OC)c(OC)c(OC)c2)s1 | 120% |
| CCc1ccc(/C=C(/C#N)c2nc(-c3ccc(C)cc3)cs2)cc1 | -2% (active) |
